From PubChem BioAssay (EPA / NIEHS) come the findings set out here.

Broadly, the AC50 is the midpoint of the concentration-response curve, whichever way the signal moves.

Some compounds were tested as several samples or in several runs, with calls that do not always agree. Calls of active or inactive are those of the source. Rule for the calls: active = hit-call score of the fitted dose curve at least 0.9, where 1 is the maximum; inactive = score below 0.9.

A short description of the assay: ATG_AP_1_CIS: Attagene CIS-FACTORIAL HepG2 Assay for human Activator Protein 1 (AP-1) (AID 2282931). As to conditions: HepG2 Attagene cis-factorial AP-1 reporter mRNA; actives raise or lower the signal. On the procedure: ATG_CIS is a cell-based, multiplexed-readout assay that uses HepG2, a human liver cell line, with measurements taken at 24 hours after chemical dosing in a 24-well plate.ATG_AP_1_CIS is one of 52 assay component(s) measured or calculated from the ATG_CIS assay. It is designed to make measurements of mRNA induction, a form of inducible reporter, as detected with fluorescence intensity signals by Reverse transcription polymerase chain reaction (RT-PCR) and Capillary electrophoresis technology.Data from the assay component ATG_AP_1_CIS was analyzed into 1 assay endpoint. This assay endpoint, ATG_AP_1_CIS, was analyzed with bidirectional fitting relative to DMSO as the negative control and baseline of activity. Using a type of inducible reporter, measures of mRNA for gain or loss-of-signal activity can be used to understand the reporter gene at the transcription factor-level as they relate to the gene FOS and JUN. Furthermore, this assay endpoint can be referred to as a primary readout, because this assay has produced multiple assay endpoints where this one serves a reporter gene function. To generalize the intended target to other relatable targets, this assay endpoint is annotated to the dna binding intended target family, where the subfamily is basic leucine zipper.
Human liver HepG2 cells are transiently transfected with multiple reporter transcription units (MRTUs) in 6-well plates using FuGene 6 reagent (Roche; 3 ml FuGene/1 mg DNA). The MRTU constructs are regulated by a cis-regulating element (promoter). […] A major difference between the CIS and TRANS system is that in CIS activities of endogenous TFs are measured, whereas the TRANS assay evaluates changes in activities of exogenous, chimeric NR-Gal4 proteins. […] At the end of 24 hour incubation, total RNA was isolated using TriZol reagent (Invitrogen). The isolated RNA is then reverse-transcribed using oligo(dT) primer and Mo-MLV reverse transcriptase (Invitrogen) with DNAse I (Ambion) treatment for 30 min. The one-tenth of the produced cDNA was amplified by PCR using Taq DNA polymerase (Invitrogen) and two reporter sequence-specific primers. The PCR products were fluorescently labeled by primer extension with 6-arboxyfluorescein (6-FAM) 5'-labeled reporter sequence-specific primer (2 min at 95 C, 20 s at 68 C and 10 min at 72 C) and these products were digested with 5U of HpaI (New England Biolabs) for 2h at 37 C. The fragments were purified using Qiaquick PCR columns (Qiagen), analyzed on an ABI 3130xL genetic analyzer (Applied Biosystems) with peak positions identified by using a set of X-rhodamine (ROX)-labeled MapMarker1000 molecular weight standards (BioVentures). The raw capillary electrophoresis data was processed using Attagraph software (Attagene).
As to `O=S(=O)(O)C(F)(F)C(F)(F)C(F)(F)C(F)(F)C(F)(F)C(F)(F)C(F)(F)C(F)(F)F`, the AC50 was 26.9 µM (active) [middle of 8 runs] and the call was inactive.
In the case of `COP(=S)(OC)Oc1ccc([N+](=O)[O-])cc1`, the call was inactive.
Consider `C[C@H]1[C@H](c2ccc(Cl)cc2)SC(=O)N1C(=O)NC1CCCCC1`, for which the AC50 is 23.1 µM (active).
`Oc1ccc(Cl)cc1Cc1ccccc1`: the molecule was classed as inactive and the half-maximal activity concentration (AC50) is 12.7 µM (active).
`O=C(O)CCCOc1ccc(Cl)cc1Cl`: the result was inactive.
`CCCN(CCOc1c(Cl)cc(Cl)cc1Cl)C(=O)n1ccnc1`: the AC50 was 14 µM (active) and the result was inactive.
`CNC(=O)Oc1ccccc1OC(C)C`: the molecule was called inactive.
Same read-out and setting: the result for `CC(C)OC(=O)Nc1cccc(Cl)c1` reads “inactive”.
As for `O=C(O)C(F)(F)C(F)(F)C(F)(F)C(F)(F)C(F)(F)C(F)(F)C(F)(F)F`, the AC50 was 150 µM (active) and the result was inactive.
`Oc1cc(Cl)ccc1Oc1ccc(Cl)cc1Cl`: the half-maximal activity concentration (AC50) was 8.94 µM (active) [middle of 5 runs] and the outcome was inactive.
On to `O=[N+]([O-])/N=C1\NCCN1Cc1ccc(Cl)nc1`, for which the molecule was classed as inactive.
In the case of `CC(C)N(C(=O)COc1nnc(C(F)(F)F)s1)c1ccc(F)cc1`, the AC50 was 50 µM (active).
As to `CCCN(CCC)c1c([N+](=O)[O-])cc(C(F)(F)F)cc1[N+](=O)[O-]`, the call was inactive.
Take `CCN(CC)C(=O)SCc1ccc(Cl)cc1`: the molecule was called inactive.
For the molecule `COP(=S)(OC)Oc1ccc(SC)c(C)c1`, the result was inactive.
For the molecule `CCS(=O)(=O)c1cccnc1S(=O)(=O)NC(=O)Nc1nc(OC)cc(OC)n1`, the outcome was inactive.
With `CCOCN(C(=O)CCl)c1c(C)cccc1CC`, the molecule was classed as inactive.
Same read-out and setting: the result for `O=S1OCC2C(CO1)C1(Cl)C(Cl)=C(Cl)C2(Cl)C1(Cl)Cl` (stereo not given) reads “inactive”.
On the same count and under the same terms, the result for `CC1(C)C(C=C(Cl)Cl)C1C(=O)OC(C#N)c1ccc(F)c(Oc2ccccc2)c1` (stereo not given) reads “inactive”.
On to `CC(C)(C)C(O)C(Oc1ccc(Cl)cc1)n1cncn1` (stereo not given), for which the concentration at half-maximal activity (AC50) is 10.4 µM (active) and the molecule was classed as inactive.
As to `C#CCN1C(=O)COc2cc(F)c(N3C(=O)C4=C(CCCC4)C3=O)cc21`, the call was inactive.
For the molecule `CNC(=O)CSP(=S)(OC)OC`, the molecule was classed as inactive.
For the molecule `N#Cc1c(Cl)c(Cl)c(Cl)c(C#N)c1Cl`, the result was inactive.
The same measure, in the same setting: then `CCOc1nc(NC)nc(NC(=O)NS(=O)(=O)c2ccccc2C(=O)OC)n1`, with “inactive”.
Regarding `ClC1C(Cl)C(Cl)C(Cl)C(Cl)C1Cl` (stereo not given), the half-maximal activity concentration (AC50) is 47.9 µM (active) and the molecule was classed as inactive.
Take `COC(=O)c1ccccc1S(=O)(=O)NC(=O)N(C)c1nc(C)nc(OC)n1`: the result was inactive.
The same measure, in the same setting: the result for `CNC(=O)/C=C(\C)OP(=O)(OC)OC` reads “inactive”; that for `CCc1ccc(C(=O)NN(C(=O)c2cc(C)cc(C)c2)C(C)(C)C)cc1`, “inactive”.
For the molecule `CN1CSC(=S)N(C)C1`, the call was inactive.
For `O=C1c2ccccc2C(=O)N1SC(Cl)(Cl)Cl`, the call was inactive.
`Cc1[nH]c(=O)n(C(C)(C)C)c(=O)c1Cl`: the molecule was classed as inactive.
For the molecule `N#CN`, the molecule was called inactive.
Consider `O=C(O)COc1ccc(Cl)cc1Cl`, for which the result was inactive.
